Where “and” joins values, the source holds several entries; their conditions need not be identical. Identical values can stand only once. Inconclusive results are not listed. Where a call stands in place of a potency, no number is given. Unmarked numbers belong to inactive results. Calls of active or inactive are those of the source. Unless noted, calls come from the whole dose curve; as a rule, active = well fitted curve in the direction sought with a large enough effect in the repeat runs; inconclusive = weak or mixed curves; inactive = no such curve, though single readings can be large; an effect the other way counts as inactive or inconclusive.
Columns and labels:
[1] = qHTS assay to identify aromatase inhibitors - cell viability counter screen (AID 743084);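 note: cells stimulated with testosterone during compound exposure; nearly all actives have a fitted effect of over 55% in size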; note: potency is the fitted concentration of half-maximal effect
[2] = target: Aryl hydrocarbon receptor (Homo sapiens) (UniProt P35869); experiment: qHTS assay to identify small molecule that activate the aryl hydrocarbon receptor (AhR) signaling pathway (AID 743085); note: nearly all actives have a fitted effect of over 15% in size; note: potency is the fitted concentration of half-maximal effect;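 for activation: HG2L7.5c1 human HepG2 liver cells with stably integrated DRE-driven firefly reporter; series mostly up to about 70 µM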
Aryl hydrocarbon receptor (Homo sapiens), sequence (P35869 whole entry, looked up): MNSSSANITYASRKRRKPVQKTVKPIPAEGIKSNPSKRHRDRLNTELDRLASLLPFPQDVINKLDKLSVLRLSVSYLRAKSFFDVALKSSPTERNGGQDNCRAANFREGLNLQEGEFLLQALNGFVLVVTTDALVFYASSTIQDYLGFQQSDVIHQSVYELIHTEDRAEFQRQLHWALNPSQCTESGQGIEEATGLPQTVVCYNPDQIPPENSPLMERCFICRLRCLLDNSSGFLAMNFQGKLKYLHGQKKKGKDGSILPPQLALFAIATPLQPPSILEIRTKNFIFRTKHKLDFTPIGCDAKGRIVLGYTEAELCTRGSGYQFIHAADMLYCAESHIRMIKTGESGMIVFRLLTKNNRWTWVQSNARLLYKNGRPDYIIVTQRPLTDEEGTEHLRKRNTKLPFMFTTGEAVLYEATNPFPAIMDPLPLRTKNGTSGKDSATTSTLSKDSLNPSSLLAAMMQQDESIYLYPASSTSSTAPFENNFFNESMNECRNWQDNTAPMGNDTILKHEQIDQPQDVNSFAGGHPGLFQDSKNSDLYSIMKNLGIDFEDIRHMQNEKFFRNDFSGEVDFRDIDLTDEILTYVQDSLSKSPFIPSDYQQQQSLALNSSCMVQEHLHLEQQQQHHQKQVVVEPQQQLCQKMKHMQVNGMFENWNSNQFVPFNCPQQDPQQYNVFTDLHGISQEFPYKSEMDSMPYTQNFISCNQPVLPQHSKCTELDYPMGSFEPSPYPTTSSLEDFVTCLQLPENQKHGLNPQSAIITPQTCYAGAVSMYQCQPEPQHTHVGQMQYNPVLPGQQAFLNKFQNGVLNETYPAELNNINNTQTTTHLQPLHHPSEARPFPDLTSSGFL
In short: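 HepG2 cells (HG2L7.5c1) stably carrying a firefly luciferase reporter driven by 20 dioxin responsive elements were exposed to compound for 24 h at 37C after a 5 h settling period; luminescence rise (ONE-Glo) indicated activation.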

[3] = qHTS assay to identify small molecule that activate the aryl hydrocarbon receptor (AhR) signaling pathway - cell viability counter screen (AID 743086); note: nearly all actives have a fitted effect of over 45% in size; note: potency is the fitted concentration of half-maximal effect
In short: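 HepG2-AhR-luc (HG2L7.5c1) cells, 4000/well, treated 24 h at 37 C with compound; viability measured as CellTiter-Fluor fluorescence after 30 min in the same wells as the luciferase read.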

[4] = target: Peroxisome proliferator-activated receptor gamma (Homo sapiens) (UniProt P37231); experiment: qHTS assay to identify small molecule agonists of the peroxisome proliferator-activated receptor gamma (PPARg) signaling pathway (AID 743094; active = well fitted activation curve with a large enough effect in the signal ratio in the repeat runs, not every such curve was filed as active; the % refers to the signal ratio)
Peroxisome proliferator-activated receptor gamma (Homo sapiens), sequence (P37231 whole entry, looked up): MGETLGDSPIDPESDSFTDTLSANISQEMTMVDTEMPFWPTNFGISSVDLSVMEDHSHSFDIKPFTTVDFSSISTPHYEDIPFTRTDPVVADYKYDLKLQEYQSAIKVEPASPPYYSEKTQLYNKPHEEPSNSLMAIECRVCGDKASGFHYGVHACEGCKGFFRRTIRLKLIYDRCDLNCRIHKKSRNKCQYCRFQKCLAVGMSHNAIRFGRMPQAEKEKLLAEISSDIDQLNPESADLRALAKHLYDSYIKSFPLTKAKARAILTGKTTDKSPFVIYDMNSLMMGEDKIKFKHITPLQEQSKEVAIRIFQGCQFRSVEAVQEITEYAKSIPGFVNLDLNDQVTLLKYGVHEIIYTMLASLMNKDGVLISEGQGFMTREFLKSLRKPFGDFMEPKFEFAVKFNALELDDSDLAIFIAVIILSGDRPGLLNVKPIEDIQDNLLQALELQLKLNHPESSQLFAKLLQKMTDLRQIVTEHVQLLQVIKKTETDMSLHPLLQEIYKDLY
In short: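 Cells from the PPARg UAS-bla HEK293H line are plated and incubated 5 h at 37C. Compounds in DMSO are pinned in and left 17 h at 37C. LiveBLAzer B/G substrate is then added for 1 h at room temperature before fluorescence is measured.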

[5] = qHTS assay to identify small molecule antagonists of the peroxisome proliferator-activated receptor gamma (PPARg) signaling pathway - cell viability counter screen (AID 743194); note: nearly all actives have a fitted effect of over 55% in size
In short: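 Cytotoxicity counter screen in PPARg-bla HEK293H cells, same wells as reporter assay. Compounds plus 50 nM rosiglitazone (final) for 17 h at 37 C, then viability read by CellTiter-Glo luminescence.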

[6] = qHTS assay for small molecule agonists of the antioxidant response element (ARE) signaling pathway (AID 743202; active = well fitted activation curve with a large enough effect in the signal ratio in the repeat runs, not every such curve was filed as active; the % refers to the signal ratio)
In short: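 HepG2 ARE-bla cells; 16 h treatment at 37 C; FRET-based beta-lactamase fluorescence read after 2 h substrate incubation at room temperature.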

[7] = qHTS assay for small molecule agonists of the antioxidant response element (ARE) signaling pathway - cell viability counter screen (AID 743203; calls by dose curve; note: nearly all actives have a fitted effect of over 55% in size)
In short: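 Cytotoxicity was tested in parallel with the ARE reporter screen. ARE-bla HepG2 cells were exposed to compounds for 16 hrs, and viability was taken from CellTiter-Glo luminescence.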

[8] = qHTS assay for small molecule activators of the heat shock response signaling pathway - cell viability counter screen (AID 743209); note: nearly all actives have a fitted effect of over 50% in size
In short: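 Cytotoxicity counter screen run in parallel with the HSE beta-lactamase reporter, using the same wells. HeLa HSE-bla cells received compound for 5 h at 37 C; ATP-based CellTiter-Glo luminescence was measured after 30 min at room temperature.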

[9] = qHTS assay for small molecule activators of the heat shock response signaling pathway (AID 743210; active = well fitted activation curve with a large enough effect in the signal ratio in the repeat runs, with a control signal flat, not every such curve was filed as active; the % refers to the signal ratio;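 note: HeLa cells with beta-lactamase reporter driven by heat shock elements; series mostly up to about 63 µM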)
In short: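 Following overnight attachment, HSE-bla HeLa cells received test compounds for 5 h at 37 C; beta-lactamase activity was then detected via FRET substrate fluorescence.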

[10] = qHTS assay to identify small molecule agonists of the peroxisome proliferator-activated receptor delta (PPARd) signaling pathway - cell viability counter screen (AID 743211); note: nearly all actives have a fitted effect of over 55% in size
In short: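 PPARd-bla HEK293H cells (UAS-beta-lactamase reporter) were treated with compounds for 17 h at 37 C. Viability was then read in the same wells by CellTiter-Glo luminescence after 30 min at room temperature.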

[11] = qHTS assay to identify small molecule antagonists of the peroxisome proliferator-activated receptor delta (PPARd) signaling pathway - cell viability counter screen (AID 743213); note: nearly all actives have a fitted effect of over 50% in size
In short: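 Cytotoxicity counter screen: CellTiter-Glo luminescence read 30 min after addition, in the same wells as the reporter assay. There, PPARd UAS-bla HEK293H cells (3000/well) were treated 17 h at 37 C with compound and 300 nM L165041.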

[12] = qHTS assay to identify small molecule agonists of the farnesoid-X-receptor (FXR) signaling pathway - cell viability counter screen (AID 743218); note: nearly all actives have a fitted effect of over 45% in size
In short: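 Cells were seeded, left 5 h at 37 C and 5% CO2, then dosed with compound in DMSO for 16 h. After the beta-lactamase FRET read, CellTiter-Glo was added and luminescence measured 30 min later.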

[13] = target: Bile acid receptor (Homo sapiens) (UniProt Q96RI1); experiment: qHTS assay to identify small molecule agonists of the farnesoid-X-receptor (FXR) signaling pathway (AID 743220; active = well fitted activation curve with a large enough effect in the signal ratio in the repeat runs, not every such curve was filed as active; the % refers to the signal ratio)
Bile acid receptor (Homo sapiens), sequence (Q96RI1 whole entry, looked up): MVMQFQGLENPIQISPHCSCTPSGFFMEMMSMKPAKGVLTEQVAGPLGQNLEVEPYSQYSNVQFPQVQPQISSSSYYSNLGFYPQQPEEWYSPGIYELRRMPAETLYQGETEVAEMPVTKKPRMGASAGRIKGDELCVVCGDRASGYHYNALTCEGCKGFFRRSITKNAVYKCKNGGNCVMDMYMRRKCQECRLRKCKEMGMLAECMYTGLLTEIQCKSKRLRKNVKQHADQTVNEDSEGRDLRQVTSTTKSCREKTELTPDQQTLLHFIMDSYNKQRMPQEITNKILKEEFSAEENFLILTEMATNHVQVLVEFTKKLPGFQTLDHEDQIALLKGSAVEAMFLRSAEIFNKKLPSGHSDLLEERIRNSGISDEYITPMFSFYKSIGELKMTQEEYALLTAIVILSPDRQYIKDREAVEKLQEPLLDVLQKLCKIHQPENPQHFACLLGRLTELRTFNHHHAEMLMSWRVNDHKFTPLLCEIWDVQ
In short: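 FXR-UAS-bla HEK 293T cells carrying a UAS-driven beta-lactamase reporter were plated for 5 h at 37C/5% CO2, then exposed to DMSO-dissolved Tox21 10K compounds for 16 h at 37C. A LiveBLAzer B/G FRET substrate was loaded for 2 h at room temperature before fluorescence reading.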

[14] = target: Peroxisome proliferator-activated receptor delta (Homo sapiens) (UniProt Q03181); experiment: qHTS assay to identify small molecule agonists of the peroxisome proliferator-activated receptor delta (PPARd) signaling pathway (AID 743212; calls by dose curve)
Peroxisome proliferator-activated receptor delta (Homo sapiens), sequence (Q03181 whole entry, looked up): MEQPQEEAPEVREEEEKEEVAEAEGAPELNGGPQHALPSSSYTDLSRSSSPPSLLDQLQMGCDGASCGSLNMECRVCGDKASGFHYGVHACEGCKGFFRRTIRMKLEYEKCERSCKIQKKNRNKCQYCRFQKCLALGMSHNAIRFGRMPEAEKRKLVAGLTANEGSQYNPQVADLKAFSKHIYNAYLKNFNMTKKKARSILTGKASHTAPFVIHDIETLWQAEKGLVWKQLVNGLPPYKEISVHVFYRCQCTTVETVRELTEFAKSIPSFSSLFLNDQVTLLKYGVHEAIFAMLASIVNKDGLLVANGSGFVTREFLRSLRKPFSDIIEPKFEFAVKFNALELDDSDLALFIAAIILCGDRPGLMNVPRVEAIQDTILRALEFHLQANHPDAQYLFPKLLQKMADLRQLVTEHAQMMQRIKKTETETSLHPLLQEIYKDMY
In short: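 Tox21 library screened in GeneBLAzer PPARd UAS-bla HEK293H cells. After compound treatment at 37 C, a FRET-based beta-lactamase substrate was applied for 2 h and fluorescence recorded.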

[15] = qHTS assay to identify small molecule antagonists of the farnesoid-X-receptor (FXR) signaling pathway - cell viability counter screen (AID 743221; active = well fitted cell-killing curve with a large enough effect in the repeat runs, not every such curve was filed as active; note: nearly all actives have a fitted effect of over 50% in size)
In short: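 FXR-UAS-bla HEK 293T cells were treated with test compounds plus chenodeoxycholic acid (50 uM final) for 16 h at 37 C. Cell viability in the same wells was then read as CellTiter-Glo luminescence after 30 min at room temperature.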

[16] = target: Vitamin D3 receptor (Homo sapiens) (UniProt P11473); experiment: qHTS assay to identify small molecule agonists of the vitamin D receptor (VDR) signaling pathway (AID 743222; calls by dose curve)
Vitamin D3 receptor (Homo sapiens), sequence (P11473 whole entry, looked up): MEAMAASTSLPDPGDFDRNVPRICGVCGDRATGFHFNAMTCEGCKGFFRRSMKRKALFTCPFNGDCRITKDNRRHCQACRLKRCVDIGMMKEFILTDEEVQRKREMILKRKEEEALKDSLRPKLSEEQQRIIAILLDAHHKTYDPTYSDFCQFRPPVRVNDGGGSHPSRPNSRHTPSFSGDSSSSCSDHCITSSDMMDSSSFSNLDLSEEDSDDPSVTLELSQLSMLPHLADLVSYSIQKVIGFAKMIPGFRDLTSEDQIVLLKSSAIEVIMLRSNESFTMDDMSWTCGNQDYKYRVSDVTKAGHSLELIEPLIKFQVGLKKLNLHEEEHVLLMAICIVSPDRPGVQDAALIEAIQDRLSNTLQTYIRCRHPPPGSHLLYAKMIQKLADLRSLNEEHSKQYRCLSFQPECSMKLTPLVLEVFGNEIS
In short: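 Cells carrying a VDR-driven beta-lactamase reporter are seeded at 2,000 per well and rested 4 h. Compounds in DMSO are added for 16 h at 37C, and FRET substrate fluorescence is measured after 2 h at room temperature.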

[17] = target: Bile acid receptor (Homo sapiens) (UniProt Q96RI1); experiment: qHTS assay to identify small molecule antagonists of the farnesoid-X-receptor (FXR) signaling pathway (AID 743217; active = well fitted inhibition curve with a large enough effect in the signal ratio in the repeat runs, not every such curve was filed as active; the % refers to the signal ratio)
In short: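 Cells carrying a UAS-driven beta-lactamase reporter (GeneBLAzer FXR-UAS-bla HEK 293T) were plated and rested 5 h at 37 °C. Compounds in DMSO were added alongside chenodeoxycholic acid agonist at 50 uM final and left 16 h at 37 °C before FRET substrate readout.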

[18] = target: Vitamin D3 receptor (Homo sapiens) (UniProt P11473); experiment: qHTS assay to identify small molecule antagonists of the vitamin D receptor (VDR) signaling pathway (AID 743223; active = well fitted inhibition curve with a large enough effect in the signal ratio in the repeat runs, not every such curve was filed as active; the % refers to the signal ratio)
In short: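 VDR-bla cells were plated, incubated 4 h at 37C, then given compound and 1alpha,25-dihydroxyvitamin D3 (3 nM final). After 16 h at 37C, LiveBLAzer B/G FRET substrate was added for 2 h at room temperature and fluorescence read.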

[19] = target: Peroxisome proliferator-activated receptor gamma (Homo sapiens) (UniProt P37231); experiment: qHTS assay to identify small molecule antagonists of the peroxisome proliferator-activated receptor gamma (PPARg) signaling pathway (AID 743191; calls by dose curve; note: series mostly up to about 63 µM; nearly all actives have a fitted effect of over 30% in size)
In short: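 GeneBLAzer PPARg UAS-bla HEK293H cells, 5 h post-plating, exposed to compounds 17 h at 37C. LiveBLAzer B/G FRET substrate added for 1 h at room temperature; beta-lactamase reporter read by fluorescence intensity.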

[20] = target: Peroxisome proliferator-activated receptor delta (Homo sapiens) (UniProt Q03181); experiment: qHTS assay to identify small molecule antagonists of the peroxisome proliferator-activated receptor delta (PPARd) signaling pathway (AID 743215; active = well fitted inhibition curve with a large enough effect in the signal ratio in the repeat runs, not every such curve was filed as active; the % refers to the signal ratio;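 note: cells stimulated with agonist L165041 at 300 nM final during compound exposure; series mostly up to about 62 µM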)
In short: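 Cells: HEK293H with a UAS-driven beta-lactamase reporter responsive to PPARd. Compounds were co-added with L165041 (300 nM, final) and incubated 17 h at 37 C before a 2 h room-temperature FRET substrate step and fluorescence reading.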

SMILES: CNC(=O)Nc1ccc(Cl)c(Cl)c1
- Potency [1]: inactive
- Potency [2]: 54.5 µM (active)
- Potency [3]: inactive
- Potency [4]: inactive
- outcome [5]: inactive
- Potency [6]: inactive
- outcome [7]: inactive
- outcome [8]: inactive
- outcome [9]: inactive
- outcome [10]: inactive
- outcome [11]: inactive
- outcome [12]: inactive
- outcome [13]: inactive

SMILES: CC(=O)OCC(=O)[C@@]1(O)[C@H](C)C[C@H]2[C@@H]3CCC4=CC(=O)C=C[C@]4(C)[C@@]3(F)[C@@H](O)C[C@@]21C
- Potency [1]: inactive
- Potency [2]: inactive
- Potency [3]: inactive
- Potency [4]: inactive
- Potency [6]: inactive
- outcome [8]: inactive
- outcome [9]: inactive
- outcome [10]: inactive
- outcome [14]: inactive
- outcome [11]: inactive
- outcome [12]: inactive
- outcome [15]: inactive
- outcome [16]: inactive

SMILES: O=C(CO)[C@@H](O)[C@H](O)[C@H](O)CO
- Potency [1]: inactive
- Potency [2]: inactive
- Potency [3]: inactive
- Potency [4]: inactive
- Potency [6]: inactive
- outcome [7]: inactive
- outcome [9]: inactive
- outcome [10]: inactive
- outcome [15]: inactive

SMILES: C=CC(C)(CCC=C(C)C)OC(=O)CC (centres undefined)
- Potency [1]: inactive
- Potency [2]: inactive
- Potency [3]: inactive
- Potency [4]: inactive
- outcome [5]: inactive
- Potency [6]: inactive
- outcome [7]: inactive
- outcome [9]: inactive
- outcome [10]: inactive
- outcome [11]: inactive
- outcome [17]: inactive
- outcome [12]: inactive
- outcome [13]: inactive
- outcome [15]: inactive
- outcome [16]: inactive
- outcome [18]: inactive

SMILES: Cc1nc2ccc(CN(C)c3ccc(C(=O)N[C@@H](CCC(=O)O)C(=O)O)s3)cc2c(=O)[nH]1
- Potency [1]: inactive
- Potency [2]: inactive
- Potency [3]: inactive
- Potency [4]: inactive
- Potency [19]: inactive
- Potency [6]: inactive
- outcome [7]: inactive
- outcome [8]: inactive
- outcome [9]: inactive
- outcome [10]: inactive
- outcome [14]: inactive
- outcome [11]: inactive
- outcome [20]: inactive
- outcome [12]: inactive
- outcome [13]: inactive
- outcome [16]: inactive
- outcome [18]: inactive

SMILES: CC1=NS(=O)(=O)c2cc(Cl)ccc2N1
- Potency [1]: inactive
- Potency [2]: inactive
- Potency [3]: inactive
- Potency [4]: inactive
- outcome [5]: inactive
- Potency [6]: inactive
- outcome [7]: inactive
- outcome [8]: inactive
- outcome [9]: inactive
- outcome [10]: inactive
- outcome [14]: inactive
- outcome [11]: inactive
- outcome [20]: inactive
- outcome [12]: inactive
- outcome [15]: inactive

SMILES: CC12CCC(C(=O)C1=O)C2(C)C (centres undefined)
- Potency [1]: inactive
- Potency [2]: inactive
- Potency [3]: inactive
- Potency [4]: inactive
- outcome [5]: inactive
- Potency [6]: inactive
- outcome [7]: inactive
- outcome [9]: inactive
- outcome [10]: inactive
- outcome [14]: inactive
- outcome [20]: inactive
- outcome [12]: inactive
- outcome [13]: inactive
- outcome [15]: inactive
- outcome [16]: inactive
- outcome [18]: inactive

SMILES: COc1c(N2CCNC(C)C2)c(F)cc2c(=O)c(C(=O)O)cn(C3CC3)c12 (centres undefined)
- Potency [1]: inactive
- Potency [2]: inactive
- Potency [3]: inactive
- Potency [4]: inactive
- Potency [19]: inactive
- Potency [6]: inactive
- outcome [7]: inactive
- outcome [8]: inactive
- outcome [9]: inactive
- outcome [10]: inactive
- outcome [11]: inactive
- outcome [15]: inactive

SMILES: CC(C)CC(C)(N)C#N (centres undefined)
- Potency [1]: inactive
- Potency [2]: inactive
- Potency [3]: inactive
- Potency [19]: inactive
- Potency [6]: inactive
- outcome [7]: inactive
- outcome [8]: inactive
- outcome [9]: inactive
- outcome [10]: inactive
- outcome [14]: inactive
- outcome [11]: inactive
- outcome [20]: inactive
- outcome [17]: inactive
- outcome [13]: inactive
- outcome [15]: inactive
- outcome [16]: inactive

SMILES: CCN(CC#N)c1cccc(C)c1
- Potency [1]: inactive
- Potency [2]: inactive
- Potency [3]: inactive
- outcome [5]: inactive
- Potency [6]: inactive
- outcome [7]: inactive
- outcome [8]: inactive
- outcome [9]: inactive
- outcome [10]: inactive
- outcome [14]: inactive
- outcome [11]: inactive
- outcome [20]: inactive
- outcome [12]: inactive
- outcome [15]: inactive
- outcome [16]: inactive
- outcome [18]: inactive

SMILES: CC(=O)O[C@@]12CO[C@@H]1C[C@H](O)[C@@]1(C)C(=O)[C@H](O)C3=C(C)[C@@H](OC(=O)[C@H](O)[C@@H](NC(=O)OC(C)(C)C)c4ccccc4)C[C@@](O)([C@@H](OC(=O)c4ccccc4)[C@H]21)C3(C)C
- Potency [1]: 26.6 µM (active)
- Potency [2]: inactive
- Potency [3]: 33.5 µM (active) and 26.6 µM (active)
- Potency [19]: inactive
- outcome [5]: inactive
- outcome [7]: inactive
- outcome [8]: inactive
- outcome [9]: inactive
- outcome [10]: inactive
- outcome [14]: inactive
- outcome [20]: inactive
- outcome [12]: inactive
- outcome [13]: inactive
- outcome [15]: inactive
- outcome [16]: inactive

SMILES: CCN1C=CN(C)C1C (centres undefined)
- Potency [1]: inactive
- Potency [2]: inactive
- Potency [3]: inactive
- outcome [5]: inactive
- Potency [6]: inactive
- outcome [7]: inactive
- outcome [8]: inactive
- outcome [9]: inactive
- outcome [10]: inactive
- outcome [14]: inactive
- outcome [11]: inactive
- outcome [20]: inactive
- outcome [12]: inactive
- outcome [15]: inactive

SMILES: [K+]
- Potency [1]: inactive
- Potency [2]: inactive
- Potency [3]: inactive
- outcome [5]: inactive
- Potency [6]: inactive
- outcome [7]: inactive
- outcome [8]: inactive
- outcome [9]: inactive
- outcome [10]: inactive
- outcome [14]: inactive
- outcome [11]: inactive
- outcome [20]: inactive
- outcome [17]: inactive
- outcome [12]: inactive
- outcome [13]: inactive
- outcome [15]: inactive
- outcome [16]: inactive

From PubChem BioAssay (Tox21)
